# What was measured:
# Assay in all cases: SPOT peptide array binding signal intensity (averaged, normalized) (arbitrary units (background-subtracted, floor 0; scale differs between SH3 domains)); higher = stronger binding of the SH3 domain to the peptide
# AgAbp1 = biological target: AgAbp1
# Method in brief: (§1)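 Spot intensities were captured after detection with anti-GST antibody, an HRP-linked anti-mouse secondary and luminol, and quantified with Genespotter. The probes were GST-fused SH3 domains from four yeast species, produced in E. coli BL21(DE3), purified on glutathione Sepharose and incubated at 10 μg/ml overnight at 4°C on cellulose-bound synthetic 15-mer peptides with cysteines replaced by serines. Binding signal is the normalized, background-subtracted spot intensity averaged over replicates, and its arbitrary units differ between domains.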
# AgBbc1 = biological target: AgBbc1
# Method in brief: as §1
# AgBem1-D1 = biological target: AgBem1-D1
# Method in brief: as §1
# AgBzz1-D1 = biological target: AgBzz1-D1
# Method in brief: as §1
# AgBzz1-D2 = biological target: AgBzz1-D2
# Method in brief: as §1
# AgCyk3 = biological target: AgCyk3
# Method in brief: as §1
# AgFus1 = biological target: AgFus1
# Method in brief: as §1
# AgHof1 = biological target: AgHof1
# Method in brief: as §1
# AgHse1 = biological target: AgHse1
# Method in brief: as §1
# AgLsb1 = biological target: AgLsb1
# Method in brief: as §1
# AgLsb4 = biological target: AgLsb4
# Method in brief: as §1
# AgMyo5 = biological target: AgMyo5
# Method in brief: as §1
# AgNbp2 = biological target: AgNbp2
# Method in brief: as §1
# AgRvs167 = biological target: AgRvs167
# Method in brief: as §1
# AgSho1 = biological target: AgSho1
# Method in brief: as §1
# AgSla1-D1-D2 = biological target: AgSla1-D1-D2
# Method in brief: as §1
# AgSla1-D3 = biological target: AgSla1-D3
# Method in brief: as §1
# CaAbp1-D1 = biological target: CaAbp1-D1
# Method in brief: as §1
# CaAbp1-D2 = biological target: CaAbp1-D2
# Method in brief: as §1
# CaBbc1 = biological target: CaBbc1
# Method in brief: as §1
# CaBem1-D1 = biological target: CaBem1-D1
# Method in brief: as §1
# CaBzz1-D1 = biological target: CaBzz1-D1
# Method in brief: as §1
# CaBzz1-D2 = biological target: CaBzz1-D2
# Method in brief: as §1
# CaCyk3 = biological target: CaCyk3
# Method in brief: as §1
# CaFus1 = biological target: CaFus1
# Method in brief: as §1
# CaHof1 = biological target: CaHof1
# Method in brief: as §1
# CaHse1 = biological target: CaHse1
# Method in brief: as §1
# CaLsb1 = biological target: CaLsb1
# Method in brief: as §1
# CaLsb4 = biological target: CaLsb4
# Method in brief: as §1
# CaMyo5 = biological target: CaMyo5
# Method in brief: as §1
# CaNbp2 = biological target: CaNbp2
# Method in brief: as §1
# CaRvs167 = biological target: CaRvs167
# Method in brief: as §1
# CaRvs167-3 = biological target: CaRvs167-3
# Method in brief: as §1
# CaSho1 = biological target: CaSho1
# Method in brief: as §1
# CaSla1-D1-D2 = biological target: CaSla1-D1-D2
# Method in brief: as §1
# CaSla1-D3 = biological target: CaSla1-D3
# Method in brief: as §1
# ScAbp1 = biological target: ScAbp1
# Method in brief: as §1
# ScBbc1 = biological target: ScBbc1
# Method in brief: as §1
# ScBem1-D1 = biological target: ScBem1-D1
# Method in brief: as §1
# ScBzz1-D1 = biological target: ScBzz1-D1
# Method in brief: as §1
# ScBzz1-D2 = biological target: ScBzz1-D2
# Method in brief: as §1
# ScCyk3 = biological target: ScCyk3
# Method in brief: as §1
# ScFus1 = biological target: ScFus1
# Method in brief: as §1
# ScHof1 = biological target: ScHof1
# Method in brief: as §1
# ScHse1 = biological target: ScHse1
# Method in brief: as §1
# ScLsb1 = biological target: ScLsb1
# Method in brief: as §1
# ScLsb2 = biological target: ScLsb2
# Method in brief: as §1
# ScLsb3 = biological target: ScLsb3
# Method in brief: as §1
# ScLsb4 = biological target: ScLsb4
# Method in brief: as §1
# ScMyo3 = biological target: ScMyo3
# Method in brief: as §1
# ScMyo5 = biological target: ScMyo5
# Method in brief: as §1
# ScNbp2 = biological target: ScNbp2
# Method in brief: as §1
# ScPex13 = biological target: ScPex13
# Method in brief: as §1
# ScRvs167 = biological target: ScRvs167
# Method in brief: as §1
# ScSho1 = biological target: ScSho1
# Method in brief: as §1
# ScSla1-D1-D2 = biological target: ScSla1-D1-D2
# Method in brief: as §1
# ScSla1-D3 = biological target: ScSla1-D3
# Method in brief: as §1
# SpAbp1-D1 = biological target: SpAbp1-D1
# Method in brief: as §1
# SpBbc1 = biological target: SpBbc1
# Method in brief: as §1
# SpBzz1-D1 = biological target: SpBzz1-D1
# Method in brief: as §1
# SpBzz1-D2 = biological target: SpBzz1-D2
# Method in brief: as §1
# SpCyk3 = biological target: SpCyk3
# Method in brief: as §1
# SpHof1 = biological target: SpHof1
# Method in brief: as §1
# SpHof1-2 = biological target: SpHof1-2
# Method in brief: as §1
# SpHof1-3 = biological target: SpHof1-3
# Method in brief: as §1
# SpHse1 = biological target: SpHse1
# Method in brief: as §1
# SpLsb1 = biological target: SpLsb1
# Method in brief: as §1
# SpLsb4 = biological target: SpLsb4
# Method in brief: as §1
# SpMyo1 = biological target: SpMyo1
# Method in brief: as §1
# SpNbp2 = biological target: SpNbp2
# Method in brief: as §1
# SpPex13 = biological target: SpPex13
# Method in brief: as §1
# SpRvs167 = biological target: SpRvs167
# Method in brief: as §1
# SpSla1-D1-D2 = biological target: SpSla1-D1-D2
# Method in brief: as §1
# SpSla1-D3 = biological target: SpSla1-D3
# Method in brief: as §1
binder,measurement,setting,value
EVTPKVPERPSRRKT,SPOT peptide array binding signal intensity,AgAbp1,377
same,SPOT peptide array binding signal intensity,AgBbc1,2180
same,SPOT peptide array binding signal intensity,AgBem1-D1,13
same,SPOT peptide array binding signal intensity,AgBzz1-D1,819
same,SPOT peptide array binding signal intensity,AgBzz1-D2,136
same,SPOT peptide array binding signal intensity,AgCyk3,1
same,SPOT peptide array binding signal intensity,AgFus1,4.5
same,SPOT peptide array binding signal intensity,AgHof1,21.8
same,SPOT peptide array binding signal intensity,AgHse1,47
same,SPOT peptide array binding signal intensity,AgLsb1,39.9
same,SPOT peptide array binding signal intensity,AgLsb4,2480
same,SPOT peptide array binding signal intensity,AgMyo5,1.25
same,SPOT peptide array binding signal intensity,AgNbp2,44.5
same,SPOT peptide array binding signal intensity,AgRvs167,11.3
same,SPOT peptide array binding signal intensity,AgSho1,8.25
same,SPOT peptide array binding signal intensity,AgSla1-D1-D2,≤ 0
same,SPOT peptide array binding signal intensity,AgSla1-D3,7.75
same,SPOT peptide array binding signal intensity,CaAbp1-D1,324
same,SPOT peptide array binding signal intensity,CaAbp1-D2,620
same,SPOT peptide array binding signal intensity,CaBbc1,2760
same,SPOT peptide array binding signal intensity,CaBem1-D1,24
same,SPOT peptide array binding signal intensity,CaBzz1-D1,1370
same,SPOT peptide array binding signal intensity,CaBzz1-D2,406
same,SPOT peptide array binding signal intensity,CaCyk3,420
same,SPOT peptide array binding signal intensity,CaFus1,≤ 0
same,SPOT peptide array binding signal intensity,CaHof1,4.88
same,SPOT peptide array binding signal intensity,CaHse1,316
same,SPOT peptide array binding signal intensity,CaLsb1,≤ 0
same,SPOT peptide array binding signal intensity,CaLsb4,6660
same,SPOT peptide array binding signal intensity,CaMyo5,≤ 0
same,SPOT peptide array binding signal intensity,CaNbp2,80.8
same,SPOT peptide array binding signal intensity,CaRvs167,177
same,SPOT peptide array binding signal intensity,CaRvs167-3,2
same,SPOT peptide array binding signal intensity,CaSho1,≤ 0
same,SPOT peptide array binding signal intensity,CaSla1-D1-D2,786
same,SPOT peptide array binding signal intensity,CaSla1-D3,0.5
same,SPOT peptide array binding signal intensity,ScAbp1,141
same,SPOT peptide array binding signal intensity,ScBbc1,2080
same,SPOT peptide array binding signal intensity,ScBem1-D1,10
same,SPOT peptide array binding signal intensity,ScBzz1-D1,57.5
same,SPOT peptide array binding signal intensity,ScBzz1-D2,11.8
same,SPOT peptide array binding signal intensity,ScCyk3,1.53e-05
same,SPOT peptide array binding signal intensity,ScFus1,5
same,SPOT peptide array binding signal intensity,ScHof1,11.5
same,SPOT peptide array binding signal intensity,ScHse1,≤ 0
same,SPOT peptide array binding signal intensity,ScLsb1,842
same,SPOT peptide array binding signal intensity,ScLsb2,508
same,SPOT peptide array binding signal intensity,ScLsb3,6280
same,SPOT peptide array binding signal intensity,ScLsb4,5280
same,SPOT peptide array binding signal intensity,ScMyo3,1.5
same,SPOT peptide array binding signal intensity,ScMyo5,≤ 0
same,SPOT peptide array binding signal intensity,ScNbp2,270
same,SPOT peptide array binding signal intensity,ScPex13,1490
same,SPOT peptide array binding signal intensity,ScRvs167,924
same,SPOT peptide array binding signal intensity,ScSho1,28.5
same,SPOT peptide array binding signal intensity,ScSla1-D1-D2,2340
same,SPOT peptide array binding signal intensity,ScSla1-D3,69.4
same,SPOT peptide array binding signal intensity,SpAbp1-D1,130
same,SPOT peptide array binding signal intensity,SpBbc1,1260
same,SPOT peptide array binding signal intensity,SpBzz1-D1,514
same,SPOT peptide array binding signal intensity,SpBzz1-D2,≤ 0
same,SPOT peptide array binding signal intensity,SpCyk3,0.75
same,SPOT peptide array binding signal intensity,SpHof1,25.4
same,SPOT peptide array binding signal intensity,SpHof1-2,74.4
same,SPOT peptide array binding signal intensity,SpHof1-3,73.8
same,SPOT peptide array binding signal intensity,SpHse1,51.2
same,SPOT peptide array binding signal intensity,SpLsb1,1550
same,SPOT peptide array binding signal intensity,SpLsb4,6800
same,SPOT peptide array binding signal intensity,SpMyo1,4.25
same,SPOT peptide array binding signal intensity,SpNbp2,9.5
same,SPOT peptide array binding signal intensity,SpPex13,≤ 0
same,SPOT peptide array binding signal intensity,SpRvs167,1310
same,SPOT peptide array binding signal intensity,SpSla1-D1-D2,48.5
same,SPOT peptide array binding signal intensity,SpSla1-D3,2
VRVKKRPLIRPLNSS,SPOT peptide array binding signal intensity,SpBzz1-D2,≤ 0
same,SPOT peptide array binding signal intensity,SpCyk3,≤ 0
same,SPOT peptide array binding signal intensity,SpHof1,188
same,SPOT peptide array binding signal intensity,SpHof1-2,12.5
same,SPOT peptide array binding signal intensity,SpHof1-3,373
same,SPOT peptide array binding signal intensity,SpHse1,279
same,SPOT peptide array binding signal intensity,SpLsb1,14.5
same,SPOT peptide array binding signal intensity,SpLsb4,135
same,SPOT peptide array binding signal intensity,SpMyo1,5.5
same,SPOT peptide array binding signal intensity,SpNbp2,773
same,SPOT peptide array binding signal intensity,SpPex13,17
same,SPOT peptide array binding signal intensity,SpRvs167,3.67
same,SPOT peptide array binding signal intensity,SpSla1-D1-D2,≤ 0
same,SPOT peptide array binding signal intensity,SpSla1-D3,2

# Reference: the supplement of paper PMC4466140
